Where “and” joins values, the source holds several entries; their conditions need not be identical. Identical values can stand only once. Out of some 5,500 compounds screened, about 2,000 (36%) were called active. Another 18% or so got no clear call; they are omitted. No stated cut-off is given here; in the data, active means normalized growth mostly below about 0.91 (no sharp cut-off); inconclusive means no clear call, values can overlap the other calls; inactive means mostly above about 0.92. The list shows a part of the results.
Assay: chemical genetic growth profiling, strain panel (AID 1159580);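 further: tested at 20 µM; growth read once vehicle control cultures reached saturation at 30 °C; 1 = growth at the plate median or of vehicle wells; lower values mean less growth of the strain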
Conditions: S. cerevisiae deletion strains, growth OD

Measured: normalized growth

COc1c2ccoc2nc2c(OC)c(OCC(O)C(C)(C)O)ccc12 (configuration not stated)
inactive: locus YAL013W, strain DEP1, hits give low values 0.992 | locus YAL021C, strain ccr4, hits give low values 1.04 | locus YAL026C, strain drs2, hits give low values 1.02 | locus YAL030W, strain snc1, hits give low values 1.01 | locus YBL061C, strain skt5, hits give low values 1.02 | locus YBR009C, strain hhf1, hits give low values 1.02 | locus YBR021W, strain FUR4, hits give low values 0.992 | locus YBR023C, strain chs3, hits give low values 1.02 | locus YBR171W, strain sec66, hits give low values 1.02 | locus YBR229C, strain ROT2, hits give low values 1 | locus YBR231C, strain swc5, hits give low values 1.01 | locus YBR279W, strain paf1, hits give low values 1.01 | locus YCL011C, strain gbp2, hits give low values 1.03 | locus YCL016C, strain dcc1, hits give low values 1.02 | locus YCL029C, strain bik1, hits give low values 0.974 | locus YCL061C, strain MRC1, hits give low values 1.03 | locus YCL069W, strain vba3, hits give low values 1.01 | locus YCR088W, strain abp1, hits give low values 1.02 | locus YDL005C, strain med2, hits give low values 1.01 | locus YDL035C, strain GPR1, hits give low values 0.992 | locus YDL040C, strain nat1, hits give low values 1.01 | locus YDL074C, strain BRE1, hits give low values 1.02 | locus YDL101C, strain DUN1, hits give low values 1 | locus YDL134C, strain PPH21, hits give low values 0.991 | locus YDL185W, strain tfp1, hits give low values 0.974 | locus YDL192W, strain arf1, hits give low values 0.984 | locus YDR001C, strain nth1, hits give low values 1.01 | locus YDR069C, strain doa4, hits give low values 1.03 | locus YDR101C, strain arx1, hits give low values 1 | locus YDR137W, strain rgp1, hits give low values 1.02 | locus YDR150W, strain NUM1, hits give low values 0.99 | locus YDR159W, strain sac3, hits give low values 1.01 | locus YDR162C, strain NBP2, hits give low values 1.02 | locus YDR195W, strain ref2 0.976 | locus YDR297W, strain sur2, hits give low values 1.02 | locus YDR318W, strain mcm21, hits give low values 0.981 | locus YDR334W, strain swr1, hits give low values 1.02 | locus YDR335W, strain msn5, hits give low values 1.02 | locus YDR388W, hits give low values 0.997 | locus YDR392W, strain spt3, hits give low values 0.982 | locus YDR502C, strain sam2, hits give low values 1.01 | locus YEL003W, strain gim4, hits give low values 1.01 | locus YEL037C, strain rad23, hits give low values 1.01 | locus YEL061C, strain CIN8 (second series), hits give low values 1.01 | locus YEL061C, strain CIN8, hits give low values 1 | locus YER015W, strain faa2, hits give low values 1.02 | locus YER016W, strain bim1, hits give low values 1.01 | locus YER110C, hits give low values 0.983 | locus YER111C, strain swi4, hits give low values 1.02 | locus YER155C, strain BEM2 (second series), hits give low values 1.04 | locus YER155C, strain BEM2, hits give low values 0.996 | locus YER167W, strain BCK2, hits give low values 0.972 | locus YFR010W, strain ubp6, hits give low values 1.02 | locus YGL078C, strain dbp3, hits give low values 0.983 | locus YGL086W, strain mad1, hits give low values 0.976 | locus YGL167C, strain pmr1, hits give low values 1.01 | locus YGL173C, strain kem1, hits give low values 1.02 | locus YGL227W, strain vid30, hits give low values 1.02 | locus YGL240W, strain doc1, hits give low values 1.04 | locus YGL248W, strain PDE1, hits give low values 0.991 | locus YGL253W, strain hxk2, hits give low values 1.02 | locus YGR078C, strain PAC10, hits give low values 1.02 | locus YGR135W, strain pre9, hits give low values 0.995 | locus YGR229C, strain SMI1, hits give low values 1.02 | locus YGR252W, strain gcn5, hits give low values 0.984 | locus YHR013C, strain ard1, hits give low values 1.03 | locus YHR027C, strain rpn1, hits give low values 1.01 | locus YHR030C, strain SLT2, hits give low values 0.99 and 1.02 | locus YHR079C, strain IRE1 (second series), hits give low values 1 | locus YHR079C, strain IRE1, hits give low values 1.03 | locus YHR094C, strain hxt1, hits give low values 0.971 | locus YHR129C, strain ARP1, hits give low values 1 | locus YHR142W, strain chs7, hits give low values 1.03 | locus YHR200W, strain rpn10, hits give low values 0.974 | locus YIL066C, strain RNR3, hits give low values 0.998 | locus YIL073C, strain SPO22, hits give low values 0.9 | locus YIL125W, strain kgd1, hits give low values 0.999 | locus YIR030C, strain dcg1, hits give low values 0.983 | locus YJL092W, strain hpr5, hits give low values 1.01 | locus YJL095W, strain BCK1 (second series), hits give low values 1.01 | locus YJL095W, strain BCK1, hits give low values 1.05 and 1 | locus YJL115W, strain asf1, hits give low values 1.02 | locus YJL129C, strain trk1, hits give low values 1.04 | locus YJL134W, strain LCB3, hits give low values 0.989 | locus YJL154C, strain vps35, hits give low values 1.02 | locus YJL164C, strain tpk1, hits give low values 1.02 | locus YJL166W, strain qcr8, hits give low values 1.02 | locus YJL168C, strain set2, hits give low values 0.995 | locus YJL187C, strain SWE1 (second series), hits give low values 1.01 | locus YJL187C, strain SWE1, hits give low values 1.01 | locus YJR043C, strain POL32, hits give low values 0.987 | locus YJR066W, strain TOR1, hits give low values 0.964

Reference: PubChem BioAssay AID1159580 (chemical genetic matrix, 2015)
